These results are taken from PubChem BioAssay (NCATS).

Structures are written as SMILES. Records with an inconclusive call do not appear. Calls of active or inactive are those of the source. Calls come from the whole dose curve; as a rule, active = well fitted cell-killing curve with a large enough effect; inconclusive = small, poorly fitted or top-dose-only effect, or effect the other way; inactive = no such curve, though single readings can be large or run the other way. Non-standard residues stand in square brackets, D forms with d. Residues, ends and D or L forms follow the SMILES beside them. *: point of attachment. Sta = CC(C)C[C@H](N)[C@@H](O)CC(=O)O; Isovaleryl = CC(C)CC(=O)*
Potency is the fitted concentration of half-maximal effect.

This test can be described thus: Quantitative High-Throughput drug screen in 47 multiple myeloma cell lines against the NCATS MIPE library collection: KMS28BM_JCRB cell viability assay (AID 1919874). Note: nearly all actives have a fitted effect of over 35% in size. The following applies: CellTiter-Glo ATP, 48 h; series mostly up to 45.8 µM; viability, % of control: at the top concentration. In a few lines: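 MIPE 4.0 approved/investigational drugs; 500 cells/well; 48 h 37 °C humidified 5% CO2; CTG luminescence readout; DMSO = 100%, media = 0% viability.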
Take `COCCCOc1ccnc(CS(=O)c2nc3ccccc3[nH]2)c1C` (centres undefined): the “viability, % of control” value is 112% (inactive).
`CC(C)[N+]1(C)[C@@H]2CC[C@H]1CC(OC(=O)C(CO)c1ccccc1)C2` (some centres undefined): the Potency was 8.33 µM (active).
For `CC(=O)NC[C@H]1CN(c2ccc(N3CCOCC3)c(F)c2)C(=O)O1`, the “viability, % of control” value is 106% (inactive).
For `Nc1cccc2c1CN(C1CCC(=O)NC1=O)C2=O` (centres undefined), the “viability, % of control” value was 91.9% [at 92.2 µM] (inactive).
As for `CCN(CC)CCOc1ccc(Nc2ncc3cc(-c4c(Cl)cccc4Cl)c(=O)n(C)c3n2)cc1`, the Potency is 0.526 µM (active).
Take `Cc1cc(=O)oc2cc(O)ccc12`: the “viability, % of control” value was 119% (inactive).
In the case of `O=C(O)c1cn(-c2ccc(F)cc2)c2cc(N3CCNCC3)c(F)cc2c1=O`, the “viability, % of control” value is 100% (inactive).
On to `CCN(CC)C(=S)SSC(=S)N(CC)CC`, for which the Potency is 0.0019 µM (active).
In the case of `C[C@@H](N)C1CCC(C(=O)Nc2ccncc2)CC1` (some centres undefined), the “viability, % of control” value is 108% (inactive).
`Cc1nccn1CC1CCc2c(c3ccccc3n2C)C1=O` (centres undefined): the Potency was 2.64 µM (active).
In the case of `c1cnc2cc3c(cc2n1)C1CNCC3C1`, the “viability, % of control” value was 128% (inactive).
Still for that read-out and setting: the value for `Cc1cc2cc3c(C)cc(=O)oc3c(C)c2o1` was 90.6% (inactive).
For the molecule `Cc1c(C(=O)NN2CCCCC2)nn(-c2ccc(Cl)cc2Cl)c1-c1ccc(Cl)cc1`, the Potency was 23.5 µM (active).
Take `O=C(NC(Cc1cc(=O)[nH]c2ccccc12)C(=O)O)c1ccc(Cl)cc1` (centres undefined): the “viability, % of control” value is 116% (inactive).
For the molecule `C[C@H](Cn1cnc2c(N)ncnc21)OCP(=O)(O)O`, the “viability, % of control” value was 102% (inactive).
As for `CCCCC(CC)COC(=O)C(C#N)=C(c1ccccc1)c1ccccc1` (centres undefined), the “viability, % of control” value is 103% (inactive).
The same measure, in the same setting: the value for `CC(C)CC(=O)N[C@H](C(=O)N[C@H](C(=O)N[C@@H](CC(C)C)[C@@H](O)CC(=O)N[C@@H](C)C(=O)N[C@@H](CC(C)C)[C@@H](O)CC(=O)O)C(C)C)C(C)C` (Isovaleryl-VV[Sta]A[Sta]-OH) was 112% (inactive); that for `O=P(O)(O)C(O)(Cn1ccnc1)P(=O)(O)O` was 121% [at 23.2 µM] (inactive).
As for `CNC[C@H](O)c1ccc(O)c(O)c1`, the Potency was 21.5 µM (active).
Turning to `CCOC(=O)C1=C[C@@H](OC(CC)CC)[C@H](NC(C)=O)[C@@H](N)C1`, the “viability, % of control” value is 90.2% (inactive).
Consider `O=C(c1ccccc1)c1ccc2n1CCC2C(=O)O` (centres undefined), for which the Potency was 23.5 µM (active).
On to `Nc1ccn([C@@H]2O[C@H](CO)[C@@H](O)C2O)c(=O)n1` (some centres undefined), for which the “viability, % of control” value is 92.3% (inactive).
In the case of `Cc1ccc(Nc2nccc(N(C)c3ccc4c(C)n(C)nc4c3)n2)cc1S(N)(=O)=O`, the “viability, % of control” value is 100% (inactive).
The same measure, in the same setting: the value for `Cc1nc(-c2ccc(OCC(C)C)c(C#N)c2)sc1C(=O)O` was 110% (inactive).
Take `CCCCCCCCCCCCCCCCCCCCCCO`: the “viability, % of control” value was 117% (inactive).
Take `Nc1nc(OCc2ccccc2)c2[nH]cnc2n1`: the “viability, % of control” value is 112% (inactive).
On the same count and under the same terms, the value for `O=C(CCc1ccc(O)cc1)c1c(O)cc(O)cc1O` was 89.6% (inactive).
On to `Clc1ccc(C(Cn2ccnc2)OCc2ccc(Sc3ccccc3)cc2)c(Cl)c1` (centres undefined), for which the Potency is 20.9 µM (active).
Regarding `NC(=NCc1ccccc1)NC(=O)c1nc(Cl)c(N)nc1N`, the “viability, % of control” value is 124% (inactive).
On the same count and under the same terms, the value for `COC(=O)C1=C(C)NC(C)=C(C(=O)OCCCN2CCC(c3ccccc3)(c3ccccc3)CC2)C1c1cccc([N+](=O)[O-])c1` (centres undefined) was 111% (inactive); that for `NNc1nncc2ccccc12` was 109% (inactive).
Same read-out and setting: under `Cc1ccc(C(=O)c2cc(O)c(O)c([N+](=O)[O-])c2)cc1` stands 124% (inactive); under `C[C@]12CCC(=O)C=C1CC[C@@H]1[C@H]2[C@@H](O)C[C@@]2(C)[C@H]1CC[C@]2(O)C(=O)CO`, 122% (inactive).
In the case of `Oc1ccc2ccccc2c1SSc1c(O)ccc2ccccc12`, the Potency was 23.5 µM (active).
